# Reference: PubChem BioAssay AID493166 (National Center for Advancing Translational Sciences (NCATS), 2011)
# The source made the active and inactive calls. A call without a number means that no potency is given here. Calls follow the shape of the dose curve; as a rule, active = well fitted curve in the direction sought with a large enough effect; inactive = no such curve, though single readings can be large or run the other way.
# Experiment: Retest of LOPAC molecules that induce DNA re-replication in MCF 10A normal breast cells.
# Conditions: MCF 10A DNA re-replication, Hoechst nuclear intensity, 48 h; series mostly up to 45.1 µM
# From the text: NIH Molecular Libraries Probe Production Network [MLPCN] NIH Chemical Genomics Center [NCGC] MLPCN Grant: Fast Track K99 CA136555 Assay Provider: Melvin DePamphilis, NICHD, NIH Assay Overview Eukaryotic cells normally restrict genome duplication to once per cell division. When this process is aberrant, DNA re-replication occurs when cells reinitiate DNA replication before the first round of replication is complete. DNA re-replication induces the DNA damage response, arrests cell proliferation, and triggers apoptosis. The cell cycle components cyclin A, Cdt-1, Cdc6 and geminin are critical regulators of this process and their misregulation results in DNA re-replication in normal and cancer cells. To identify compounds that induce re-replication in normal cells, an image-based assay was used to measure DNA content of nuclei, as detected by the fluorescent DNA binding dye, Hoechst. Cell nuclei were imaged by a fluorescence scanning plate imager and compounds that induce DNA re-replication were identified by the increase of nuclei with elevated fluorescence intensity.
# Assay Protocol Summary For screening, 250 cells in 5 uL/well were dispensed into black clear 1536-well plates (Aurora) using a solenoid-based dispenser. Following transfer of 23 nL compound or DMSO vehicle by a pin tool, the plates were incubated 48 hr at 37 C and 5% CO2. After addition of 1 uL/well Hoescht stain, the plates were incubated 40 min at 37 C, 5% CO2 and total intensity of fluorescent objects (nuclei) were enumerated by an Acumen Explorer Ex3 (TTP LabTech) fluorescence scanning plate imager (405 nm excitation, 500-530 nm emission). Keywords: NIH Roadmap, MLPCN, MLI, MLSMR, qHTS, NCGC, DNA replication, cancer
row,SMILES,Potency
1,C=C(C)[C@H]1Cc2c(ccc3c2O[C@@H]2COc4cc(OC)c(OC)cc4[C@@H]2C3=O)O1,755 nM (active)
2,CC(C)NP(=O)(NC(C)C)OP(=O)(NC(C)C)NC(C)C,inactive
3,COc1cc2c(c(OC)c1OC)-c1ccc(OC)c(=O)cc1[C@@H](NC(C)=O)CC2,inactive
